The source of these data is the supplement of paper PMC9950053.

Structures can show the parent of a compound that is named as a salt.

The assay has as its system Danio rerio larvae (5 dpf). Briefly: 1-h baseline activity (% time moving, periods 1-6) minus DMSO control (percentage points); higher = more locomotor activity than DMSO larvae. To be noted: 10 µM; exposure time: 3 h pre-incubation + 3 h imaging. As to the method: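 Wild-type 5 dpf zebrafish larvae (n=48 per drug, 96-well plates, 28.5 °C) were exposed to Tocris FDA-approved library compounds at 10 µM (0.1% DMSO) for 3 h before and 3 h during imaging. Images were taken every 6 s during visual (moving coloured lines) and acoustic stimuli, and larvae were tracked with the DeepLabCut-based Z-LaP Tracker. Each behavioural measure is the treated-group mean minus the DMSO vehicle control mean (n=844), in percentage points. This mapping covers compounds with 4-character plate codes.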
`CN1CCN(CCCN2c3ccccc3Sc3ccc(Cl)cc32)CC1` [Prochlorperazine dimaleate]: the 1-h baseline activity came out at 4.26.
Consider `Nc1nc(NC2CC2)c2ncn([C@H]3C=C[C@@H](CO)C3)c2n1` [Abacavir hemisulfate], for which the 1-h baseline activity was found to be 6.96.
Turning to `CN(C)CC/C=C1/c2ccccc2COc2ccc(CC(=O)O)cc21` [Olopatadine hydrochloride], the 1-h baseline activity is -0.564.
Consider `CN1CC(=O)N2[C@H](c3ccc4c(c3)OCO4)c3[nH]c4ccccc4c3C[C@@H]2C1=O` [Tadalafil], for which the 1-h baseline activity is 10.9.
To `CCOC(=O)[C@H](CCc1ccccc1)N[C@@H](C)C(=O)N1[C@H](C(=O)O)C[C@@H]2CCC[C@@H]21` [Ramipril] belongs 1.29; to `CCOc1ccccc1OCCN[C@H](C)Cc1ccc(OC)c(S(N)(=O)=O)c1` [Tamsulosin hydrochloride], 3.66.
Take `Nc1cccc2c1CN(C1CCC(=O)NC1=O)C2=O` (stereo not given) [Lenalidomide]: the 1-h baseline activity is -7.06.
To `COc1ccc(-c2ccc3cc(C(=O)O)ccc3c2)cc1C12CC3CC(CC(C3)C1)C2` [Adapalene] belongs -1.21; to `CC(=O)NC[C@H]1CN(c2ccc(N3CCOCC3)c(F)c2)C(=O)O1` [Linezolid], 3.05.
For the molecule `CN(CCOc1ccc(NS(C)(=O)=O)cc1)CCc1ccc(NS(C)(=O)=O)cc1` [Dofetilide], the 1-h baseline activity is -0.169.
On to `COc1c(C)c2c(c(O)c1C/C=C(\C)CCC(=O)O)C(=O)OC2` [Mycophenolic acid], for which the 1-h baseline activity stood at 1.89.
As to `CCC(=O)O[C@]1(C(=O)SCF)[C@H](C)C[C@H]2[C@@H]3C[C@H](F)C4=CC(=O)C=C[C@]4(C)[C@@]3(F)[C@@H](O)C[C@@]21C` [Fluticasone propionate], the 1-h baseline activity turned out to be 6.52.
On to `CC(C)c1nc(CN(C)C(=O)N[C@H](C(=O)N[C@@H](Cc2ccccc2)C[C@H](O)[C@H](Cc2ccccc2)NC(=O)OCc2cncs2)C(C)C)cs1` [Ritonavir], for which the 1-h baseline activity is -4.53.
As to `CCCCCCCCc1ccc(CCC(N)(CO)CO)cc1`, the 1-h baseline activity is -21.1.
For the molecule `CCc1ccc(CCOc2ccc(CC3SC(=O)NC3=O)cc2)nc1` (stereo not given) [Pioglitazone hydrochloride], the 1-h baseline activity was -7.48.
To `Cc1cc(C2CCCCC2)n(O)c(=O)c1` [Ciclopirox] belongs -1.84; to `CCCCC(=O)N(Cc1ccc(-c2ccccc2-c2nnn[nH]2)cc1)[C@H](C(=O)O)C(C)C` [Valsartan], 3.3; to `COc1c(C)c2c(c(O)c1C/C=C(\C)CCC(=O)OCCN1CCOCC1)C(=O)OC2` [Mycophenolate mofetil], -3.96.
As to `CCOc1nc2cccc(C(=O)O)c2n1Cc1ccc(-c2ccccc2-c2noc(=O)[nH]2)cc1` [Azilsartan], the 1-h baseline activity was 1.25.
With `Nc1cc(N2CCCCC2)nc(N)[n+]1[O-]` [Minoxidil], the 1-h baseline activity worked out at 1.13.
On to `CNC(=O)c1ccccc1Sc1ccc2c(/C=C/c3ccccn3)n[nH]c2c1` [Axitinib], for which the 1-h baseline activity is -3.55.
Take `CO[C@H]1/C=C/O[C@@]2(C)Oc3c(C)c(O)c4c(O)c(c5c(nc6cc(C)ccn65)c4c3C2=O)NC(=O)/C(C)=C\C=C\[C@H](C)[C@H](O)[C@@H](C)[C@@H](O)[C@@H](C)[C@H](OC(C)=O)[C@@H]1C` [Rifaximin]: the 1-h baseline activity is -1.58.
To `CN(CCOc1ccc(CC2SC(=O)NC2=O)cc1)c1ccccn1` (stereo not given) [Rosiglitazone] belongs -1.36; to `Cc1ccc(-c2cc(C(F)(F)F)nn2-c2ccc(S(N)(=O)=O)cc2)cc1` [Celecoxib], -5.62.
`Cc1ccc(O)c([C@H](CCN(C(C)C)C(C)C)c2ccccc2)c1` [Tolterodine L-tartrate]: the 1-h baseline activity stood at 0.455.
With `Cc1cccc(CN2CCN(C(c3ccccc3)c3ccc(Cl)cc3)CC2)c1` (stereo not given) [Meclizine dihydrochloride], the 1-h baseline activity worked out at 20.8.
For the molecule `CN1CC[C@@H](NC(=O)Nc2ccc(C#N)cc2)C[C@@H]1c1nc2ccccc2[nH]1`, the 1-h baseline activity is -10.
For the molecule `COC(=O)C1=C(C)NC(C)=C(C(=O)OC(C)C)C1c1cccc2nonc12` (stereo not given) [Isradipine], the 1-h baseline activity was -3.08.
As to `Clc1ccc(COC(Cn2ccnc2)c2ccc(Cl)cc2Cl)c(Cl)c1` (stereo not given) [Miconazole nitrate], the 1-h baseline activity was -19.7.
With `CCCCC1=NC2(CCCC2)C(=O)N1Cc1ccc(-c2ccccc2-c2nnn[nH]2)cc1` [Irbesartan], the 1-h baseline activity came to 1.48.
Regarding `CCCN(CCc1cccs1)[C@H]1CCc2c(O)cccc2C1` [Rotigotine hydrochloride], the 1-h baseline activity is -27.
Consider `O=c1[nH]c(=O)n([C@H]2C[C@H](O)[C@@H](CO)O2)cc1C(F)(F)F` [Trifluorothymidine], for which the 1-h baseline activity came out at 0.518.
With `Cc1cn([C@H]2C=C[C@@H](CO)O2)c(=O)[nH]c1=O` [Stavudine], the 1-h baseline activity was -7.04.
Take `Cn1nnc2c(C(N)=O)ncn2c1=O` [Temozolomide]: the 1-h baseline activity came to 5.97.
With `Cc1ccc(N(CC2=NCCN2)c2cccc(O)c2)cc1` [Phentolamine Mesylate], the 1-h baseline activity worked out at 7.71.
On to `Nc1ncn([C@@H]2O[C@H](CO)[C@@H](O)[C@H]2O)c(=O)n1` [5-Azacytidine], for which the 1-h baseline activity was 2.7.
In the case of `COc1ccc(Cl)cc1C(=O)NCCc1ccc(S(=O)(=O)NC(=O)NC2CCCCC2)cc1` [Glibenclamide], the 1-h baseline activity is -0.0251.
`Cc1nc(Nc2ncc(C(=O)Nc3c(C)cccc3Cl)s2)cc(N2CCN(CCO)CC2)n1` [Dasatinib]: the 1-h baseline activity was -12.5.
Consider `CCOc1cc(CC(=O)N[C@@H](CC(C)C)c2ccccc2N2CCCCC2)ccc1C(=O)O` [Repaglinide], for which the 1-h baseline activity stood at 4.99.
With `O=C(NCC1CCCCN1)c1cc(OCC(F)(F)F)ccc1OCC(F)(F)F` (stereo not given) [Flecainide acetate], the 1-h baseline activity is -0.107.
